Assay results from PubChem BioAssay (Tox21).
Results filed as inconclusive are left out. Where a call stands in place of a potency, no number is given. A number with no mark means an inactive call. Active and inactive are the calls of the source. The call rests on the fitted dose curve.

Experiment: p53 small molecule agonists, cell-based qHTS assay with human liver microsomes: qHTS cell viability counter screen (AID 1963579); further: nearly all actives have a fitted effect of over 45% in size
Conditions: p53RE-bla HCT-116 viability, ATP luminescence, 16 h, HLM; series mostly up to 66 µM
From the text: National Center for Advancing Translational Sciences [NCATS]
Division of Preclinical Innovation [DPI]
U.S. Environmental Protection Agency [EPA]
National Institutes of Environmental Health Sciences [NIEHS]
National Toxicology Program [NTP]
U.S. Food and Drug Administration [FDA]
p53, a tumor suppressor protein, is activated following cellular insult, including DNA damage and other cellular stresses. The activation of p53 regulates cell fate by inducing DNA repair, cell cycle arrest, apoptosis, or cellular senescence. The activation of p53, therefore, is a good indicator of DNA damage and other cellular stresses. […] The activation of the reporter gene under culture conditions can be detected by fluorescence intensity. This cell line was used to screen the Tox21 10K compound library in the condition of presence of human liver microsomes and to identify agonists that activate the p53 signaling pathway after in vitro metabolic activation (Ooka et al., Archive of Toxicology 96:1975-1987, 2022).
Tox21 Assay Protocol Summary:
The p53RE-bla cells were dispensed at 4,000cells/3ul/well in 1536-well black-clear bottom plates. After the assay plates were incubated at 37 C, 5% CO2 incubator for 5 hours, 23 nL of compounds dissolved in DMSO, positive controls or DMSO only was transferred to the assay plate. Following compound addition, 3 uL of human liver microsomes (XenoTech, Kansas City, KS) at final concentration of 0.5 mg/mL and 1uL of B-Nicotinamide adenine dinucleotide 2'-phosphate (NADPH) at final concentration of 0.5 mg/mL were transferred to the assay plate. The plates were incubated at 37 C for 16 hours. 1 uL of LiveBLAzer detection mixture was added to each well and the plates were incubated at room temperature in the dark for 2 h. Fluorescence intensity at 460 and 530 nm emission and 405 nm excitation were measured by an Envision plate reader. For cell viability readout that measures cytotoxicity, 4 ul/well of CellTiter-Glo reagent was added into the assay plates using a Flying Reagent Dispenser. After 30 min incubation at room temperature, the luminescence intensity in the plates was measured using a ViewLux plate reader.
Potency means the concentration at half of the fitted maximal effect.

Row | SMILES | Potency | activity change, negative = cytotoxicity
1 | CCOc1ccc(N=Nc2ccc(/C=C/c3ccc(N=Nc4ccc(OCC)cc4)cc3S(=O)(=O)O)c(S(=O)(=O)O)c2)cc1 | inactive | 
2 | OCc1cc(C(O)CNCCCCCCOCCCCc2ccccc2)ccc1O (stereo not given) | inactive | 
3 | OCCCCCCCCCCCCBr | inactive | 
4 | Clc1ccc2cc3ccccc3cc2c1 | inactive | 
5 | COc1cc(Cl)ccc1Oc1ccc(Cl)cc1Cl | inactive | 
6 | CC(CN)CC(C)(C)CCN (stereo not given) | inactive | 
7 | O=C1c2ccccc2C(=O)c2c(Cl)cccc21 | inactive | 
8 | CCN(Cc1cccnc1)C(=O)c1cccc(Cl)c1[C@]1(C)C(=O)N(Cc2ccc(OC)cc2OC)c2ccc(Cl)cc21 | inactive | 
9 | N/C(=N\N=C\c1ccc(Cl)cc1)N/N=C/c1ccc(Cl)cc1 | inactive | 
10 | CCCCCC/C=C/C=O | inactive | 
11 | C#C[C@]1(O)CC[C@H]2[C@@H]3[C@H](C)CC4=C(CCC(=O)C4)[C@H]3CC[C@@]21C | inactive | 
12 | Nc1ccc(Oc2ccc(N)c(N)c2)cc1 | inactive | 
13 | Nc1ccc(N=Nc2ccccc2)c(N)c1 | inactive | 
14 | CCCCCCCCCCl | inactive | 
15 | CCCCCCCCn1sc(Cl)c(Cl)c1=O | 36.3 µM (active) | 
16 | CCCCCCCCCCCC(=O)OCC(O)CO (stereo not given) | inactive | 
17 | CCCCCOC(=O)CCCCC | inactive | 
18 | CCCCC(CC)CN1CN(CC(CC)CCCC)CC(C)(N)C1 (stereo not given) | inactive | 
19 | O=Cc1ccccc1Cl | inactive | 
20 | CC(=O)CCC1=C(C)CCCC1(C)C | inactive | 

Row | SMILES | Potency | activity change, negative = cytotoxicity
21 | CCCCN1C[C@H](O)[C@@H](O)[C@H](O)[C@H]1CO | inactive | 
22 | Nc1nc2ccccc2n1Cc1ccc(F)cc1 | inactive | 
23 | Clc1ccc(Nc2nnc(Cc3ccncc3)c3ccccc23)cc1 | inactive | 
24 | CCCOC(=O)c1c(Cl)c(Cl)c(Cl)c(Cl)c1C(=O)OCCC | inactive | 
25 | COc1cc2nc(N3CCN(C(=O)C4COc5ccccc5O4)CC3)nc(N)c2cc1OC (stereo not given) | inactive | 
26 | COC(C)=O | inactive | 
27 | C=CCOCC(O)CS(=O)(=O)O (stereo not given) | inactive | 
28 | Nc1ccccc1Nc1ccccc1 | inactive | 
29 | COC(C)CCO (stereo not given) | inactive | 
30 | O=C(OC[C@H]1O[C@@H](OC(=O)c2cc(O)c(O)c(OC(=O)c3cc(O)c(O)c(O)c3)c2)[C@H](OC(=O)c2cc(O)c(O)c(OC(=O)c3cc(O)c(O)c(O)c3)c2)[C@@H](OC(=O)c2cc(O)c(O)c(OC(=O)c3cc(O)c(O)c(O)c3)c2)[C@@H]1OC(=O)c1cc(O)c(O)c(OC(=O)c2cc(O)c(O)c(O)c2)c1)c1cc(O)c(O)c(OC(=O)c2cc(O)c(O)c(O)c2)c1 |  | 8.38% [at 13.5 µM]
31 | CC(=O)[C@H]1[C@H](C#N)C[C@H]2[C@@H]3CC=C4C[C@@H](O)CC[C@]4(C)[C@H]3CC[C@@]21C | inactive | 
32 | Cc1cc(C)c(N)cc1C | inactive | 
33 | COc1ccc(CCN(C)CCCN2CCc3cc(OC)c(OC)cc3CC2=O)cc1OC | inactive | 
34 | C[C@]12CCC(=O)C=C1C=C[C@@H]1[C@@H]2CC[C@@]2(C)[C@H]1CC[C@@]21CCC(=O)O1 | inactive | 
35 | CNc1ccc([N+](=O)[O-])cc1 | inactive | 
36 | CCCNC(C)C(=O)Nc1c(C)csc1C(=O)OC (stereo not given) | inactive | 
37 | Cc1ccc(NC=O)c(C)c1 | inactive | 
38 | CCCCCC(C)OC(=O)COc1ccc(Cl)c2cccnc12 (stereo not given) | inactive | 
39 | CCOC(=O)c1ccccc1OC | inactive | 
40 | Nc1cccc([N+](=O)[O-])c1 | inactive | 
